Measurements from PubChem BioAssay AID504652 (National Center for Advancing Translational Sciences (NCATS), 2011).
Out of some 360,000 compounds screened, about 11,000 (3.1%) were called active. This is one part of a sample in which actives are shown more often than they occur. Rule as the data show it: active = activity change below about -30%; inactive = the rest.

molecular target: D(1A) dopamine receptor (Homo sapiens) (UniProt P21728); assay: Antagonist of Human D 1 Dopamine Receptor: qHTS; settings: HEK293 TREx D1 cells, calcium flux, dopamine EC80; at 10 µM; hits give low values
Sequence (P21728 whole entry, looked up): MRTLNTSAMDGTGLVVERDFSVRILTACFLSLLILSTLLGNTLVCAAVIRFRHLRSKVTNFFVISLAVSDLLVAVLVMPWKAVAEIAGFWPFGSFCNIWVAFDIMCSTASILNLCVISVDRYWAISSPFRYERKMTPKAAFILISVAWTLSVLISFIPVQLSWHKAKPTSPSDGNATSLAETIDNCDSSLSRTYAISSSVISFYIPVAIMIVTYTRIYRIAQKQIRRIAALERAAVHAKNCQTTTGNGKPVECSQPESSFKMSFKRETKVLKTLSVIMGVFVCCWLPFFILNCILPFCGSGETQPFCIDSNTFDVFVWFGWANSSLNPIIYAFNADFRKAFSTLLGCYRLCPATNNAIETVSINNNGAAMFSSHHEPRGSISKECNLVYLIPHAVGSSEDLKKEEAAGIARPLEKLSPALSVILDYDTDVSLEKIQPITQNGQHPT
Procedure, shortened: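 Antagonism measured as reduced calcium response to an EC80 dopamine addition following 180 s compound pre-read; cells were inducible HEK293 Trex D1 plated overnight at 30 C, read kinetically at 1 cycle/sec.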
% is scaled to controls: 0 for no effect and ±100 for the full control effect.

Activity change, negative = inhibition, active:
CN1CCN(c2oc(-c3ccc(COc4ccc(Cl)cc4)o3)nc2C#N)CC1 -30.2%
O=C(O)C1C2C=CC(C2)C1C(=O)N1CCN(CCO)CC1 (stereo not given) -46.7%
COC(=O)C1=C(C(=O)OC)[C@@H]2N(C)c3ccccc3[C@@]23C[C@@H](C(=O)OC)N(C(C)=O)C3=N1 -45.5%
CN(C)[C@@H]1C(=O)C(C(N)=O)=C(O)[C@@]2(O)C(=O)C3=C(O)c4c(O)ccc(Cl)c4[C@@H](O)[C@H]3C[C@@H]12 -42.8%
CN(C)CCCNC(=S)N1CCN(c2nc(-c3ccccc3)cs2)CC1 -48%
O=C(Nc1ccccc1)c1nnsc1S(=O)(=O)c1ccc(Cl)cc1 -31.4%
O=C(NCCc1c[nH]c2ccccc12)C1CCN(Cc2ccc(Br)cc2)CC1 -56.3%
Cc1cccc(CSc2nc3c(c(=O)n2C)SCC3)c1 -31.4%
O=c1onc(-c2c(F)cccc2F)n1-c1ccccc1Cl -36.4%
O=C(CCc1ccccc1)Nc1ncc([N+](=O)[O-])s1 -30%
CCN(Cc1ccncc1)C(=O)c1cccc(S(=O)(=O)N2CCOCC2)c1 -44.2%
Cc1cc(C(=O)Nc2cccc(C(F)(F)F)c2)c2c(C)nn(-c3cccc(F)c3)c2n1 -34.4%
Cc1ccc(NC(=O)CCCNC(=O)c2ccc(Cl)cc2)cc1S(=O)(=O)N1CCOCC1 -36.7%
CCOC(=O)N/N=C/c1cn(Cc2ccccc2Cl)c2ccccc12 -33.9%
CC(Sc1nnc(-c2cccs2)n1C1CC1)C(=O)NCC1CCCO1 (stereo not given) -30.6%
OCCC1CN(Cc2cccc(O)c2)CCN1CCc1ccccc1 (stereo not given) -42.3%
Oc1c(C(c2ccccn2)N2CCOCC2)ccc2cccnc12 (stereo not given) -33.9%
Cc1ccc(S(=O)(=O)NCc2nc3ccccc3c(=O)n2N)cc1 -32.4%

Activity change, negative = inhibition, inactive:
COc1cc(NC(=O)Cn2nc(-c3ccc(C)c(C)c3)ccc2=O)cc(OC)c1 -2.73%
Cc1c(Cl)cccc1NC(=O)CCS(=O)(=O)c1ccc2c(c1)oc(=O)n2C -0.334%
CCC(Cc1ccccc1)NS(=O)(=O)c1ccc2c(c1)NC(=O)CS2 (stereo not given) -0.0752%
Cc1ccc(-c2cc(N)n(Cc3cccc(Cl)c3)n2)cc1 -6.88%
Cn1nnnc1SCCCNCc1cccc(OCc2ccc(Cl)cc2)c1 -15.2%
O=C(c1cccs1)c1cn(CCOc2ccc(Cl)cc2)c2ccccc12 -2.17%
CCOC(=O)c1ccc(NC(=O)CC2C(=O)N(c3ccccc3)C(=O)N2Cc2cccs2)cc1 (stereo not given) -10.5%
Cc1ccc(Nc2nc3ccccc3nc2-n2nc(C)cc2C)c(Cl)c1 6.62%
CN1CCN(CC(O)COCc2ccc3c(c2)OCO3)CC1 (stereo not given) -5.88%
CC1CCN(c2ccc(C(=O)NCc3ccc4c(c3)OCO4)cc2[N+](=O)[O-])CC1 -7.43%
Cc1cccc(-n2ccnc2SCC(=O)Nc2cc(C(F)(F)F)ccc2Cl)c1 -5.92%
O=C(Nc1ccc(Br)cc1)c1cc2nc(-c3ccccc3)cc(-c3ccccc3)n2n1 -10.1%
Cc1cccc(S(=O)(=O)c2cn(Cc3ccccc3)c3cc(N4CCOCC4)c(F)cc3c2=O)c1 0.0166%
O=C(NC1CCN(Cc2ccccc2)CC1)c1ccc(Oc2cc(Cl)cc(Cl)c2)o1 -10.1%
COc1cccc(C2/C(=C(/O)c3ccncc3)C(=O)C(=O)N2CCCN(C)C)c1 (stereo not given) -21.5%
CCOCCc1nn2c(=O)cc(COC(=O)CNC(=O)c3ccc(C(C)(C)C)cc3)nc2s1 -0.812%
CCCn1c2ccccc2c2cnn(CC(=O)NCC3CCN(Cc4ccc(C)cc4)CC3)c(=O)c21 -18.2%
COc1ccc(CC(=O)Nc2nnc3n2CCS3)cc1OC 29.1%
Cc1cccc(NC(=O)N2CCN(C)c3ncccc32)c1C -0.945%
O=C(c1ccc(Cl)c(Cl)c1)N1CCCC1 -10.9%
COc1ccc(Nc2ncnc3sc(C)cc23)cc1 -13.7%
COc1ccc(N2CCN(CCNC(=O)CCN3C(=O)COc4ccccc43)CC2)cc1 2.07%
Cc1ccc(C(=O)OCC(=O)N2CC(C)CC(C)C2)cc1S(=O)(=O)N1CCCCC1 (stereo not given) -14.5%
Cc1ccc(S(=O)(=O)N2[C@@H](c3cccc(Cl)c3)C(C(=O)O)=CC[C@H]2c2ccc(Cl)c(Cl)c2)cc1 -17.8%
CCOc1ccc(C(O)Cn2c(=N)n(CCN3CCCCC3)c3ccccc32)cc1 (stereo not given) 3.59%
NS(=O)(=O)c1ccc(NC(=O)C(=O)Nc2ccc3nc4n(c(=O)c3c2)CCCCC4)cc1 -3.24%
CC1CCCCN1CC(=O)N1CCCc2c1c(=O)oc1ccc(OCc3ccccc3)cc21 (stereo not given) 4.23%
O=C1Nc2cc(Cl)c(Cl)cc2N(O)N1c1ccccc1Cl -7.41%
Cc1ccc(NC(=O)CN2C(=O)CC(C)Sc3ccccc32)c(C)c1 (stereo not given) 5.35%
CCOc1ccccc1C(=O)Nc1ccc2c(c1)N(C)C(=O)c1ccccc1S2 -16.7%
CC(=O)c1c(C)n(S(=O)(=O)c2ccc(Cl)cc2)c2ccc(NS(=O)(=O)c3ccc(Cl)cc3)cc12 0.214%
CCC(=O)N1CCN=C1SCc1ccc(F)cc1 -8.09%
Cc1cc(-c2ccc(S(=O)(=O)N3CCc4ccccc4C3)s2)on1 -15.7%
Cc1ccc(NS(=O)(=O)c2ccc(C(C)(C)C)cc2)cn1 -7.23%
CCN(c1ccc(Cl)cc1)S(=O)(=O)c1nnc(NC(=O)c2ccco2)s1 -1.57%
CCC(C(=O)Nc1cccc(-c2nc3cccnc3s2)c1C)c1ccccc1 (stereo not given) -4.82%
O=C(CCN1C(=O)c2ccccc2C1=O)NNC(=O)c1ccc(Cl)cc1Cl -4.44%
O=c1c(NCc2cccs2)nccn1-c1ccccc1 -12.1%
CCCNc1ncnc2c1c(-c1ccccc1)cn2-c1ccc(OCC)cc1 36.7%
O=C(CN1CCN(c2ccc(F)cc2)CC1)Nc1cccc(C(F)(F)F)c1 -2.58%
COc1ccc(CNC(=O)c2cc3c(=O)[nH]c4ccc(C)cc4c3s2)c(OC)c1 1.68%
Cc1cccc(C(=O)Nc2ccc(S(=O)(=O)N3CCCCC3c3cccnc3)cc2)c1 (stereo not given) -26.5%
COc1ccccc1NC(=O)Nc1nc(CC(=O)Nc2ccccc2F)cs1 2.24%
Cc1ccc(NC(=O)NC(=O)c2ccccc2)cc1F -1.14%
Cc1ccc(C(=O)Cc2nnc(C)s2)cc1 7.19%
O=S(=O)(c1ccc(C2CCCCC2)cc1)N1CCN(c2ccc(Cl)c(Cl)c2)CC1 14.7%
CCOc1ccc(S(=O)(=O)N2CCCCCC2)c2ccccc12 1.18%
CCOc1ccccc1/C=N/NC(=O)CNC(=O)COc1ccccc1 -1.88%
CC(C)c1ccc(C2CC(=O)N3CN(C4CCCCC4)CSC3=C2C#N)cc1 (stereo not given) -4.95%
CCOC(=O)c1ccc(NNC(C)=O)c([N+](=O)[O-])c1 -8.63%
O=C(CSc1nc(-c2cccc(F)c2)[nH]c1-c1ccccc1)Nc1ccc2c(c1)OCO2 -4.86%
CCc1cc2c(cc3c(=O)n(CC(=O)N4CCN(c5cc(Cl)ccc5C)CC4)nc(CC)n32)s1 -29.5%
CC1CCN(S(=O)(=O)c2ccc3c(c2)N(CC(=O)NCCc2ccccc2)C(=O)CO3)CC1 1.55%
CCOc1ccc(Nc2ncnc3scc(-c4ccc(OC)cc4)c23)cc1 13.2%
O=C(CN1C(=O)COc2ccc(S(=O)(=O)N3CCCCCC3)cc21)N1CCN(c2cccc(C(F)(F)F)c2)CC1 -0.903%
COc1ccccc1CNC(=O)c1ccc(CS(=O)c2ccccc2Cl)o1 (stereo not given) -4.03%
Cc1ccc(Nc2c(-c3ccc(C)cc3)nc3cnccn23)cc1 12.3%
CCCC(=O)Nc1cc(C(=O)NCc2ccc(OC)cc2)ccc1S(=O)(=O)c1ccc(Cl)cc1 3.26%
O=C(OCCN=C1NS(=O)(=O)c2ccccc21)c1cccc([N+](=O)[O-])c1 -6.81%
CN1CCOc2cc(S(=O)(=O)N3CCN(S(=O)(=O)c4c(F)cccc4F)CC3)cnc21 1.83%
COCCNC(=O)c1cc(-c2cccc(Cl)c2)on1 -5.13%
Cn1c(=O)c2c(nc(Oc3ccc(C#N)cc3)n2Cc2ccc(Cl)cc2Cl)n(C)c1=O 17.3%
O=C1NC(c2ccccc2)Oc2ccccc21 (stereo not given) 3.6%
Cc1ccc(C)c(S(=O)(=O)n2nc(C)c(S(=O)(=O)N3CCC(C)CC3)c2C)c1 6.24%
Cc1ccccc1OCCSc1nc2ccc(NC(=O)c3ccco3)cc2s1 -30%
CC(C)(CCl)C(=O)Nc1ccc(Sc2ccc(F)cc2)cc1 -27.2%
CCCS(=O)(=O)Nc1cccc(-c2cn3ccsc3n2)c1 -4.71%
Cc1cccc(N2CCN(S(=O)(=O)c3ccc4[nH]c5c(c4c3)CCCCC5)CC2)c1C 0.754%
Cc1cccc(CC(=O)N2CC(=O)Nc3ccc(F)cc3C2c2ccccc2)c1 (stereo not given) -5.67%
N#Cc1cccc(NC(=O)CN2CCCCCC2)c1 -7.3%
CCCCS(=O)(=O)c1oc(-c2cccs2)nc1S(=O)(=O)c1ccccc1 11.6%
COc1ccccc1CNc1nc2ccc(Cl)cc2n2cnnc12 31.1%
